Reference: PubChem BioAssay (NCI)
The panel holds about 83,000 compounds, 20% with a hit somewhere; the sample as a whole holds those more often.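 Method: cells in 96-well plates; compound added at one concentration; 48 h incubation; percent growth measured; values under 10 scored active.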 The source made the active and inactive calls.

tested on: U251 CNS; test: NCI-60 one-dose screen, 48 h (100 = growth as untreated, 0 = no growth, -100 = all killed); conditions: 10 µM unless noted

SMILES	growth
C=C(C)[C@@H]1CC[C@]2(C(=O)N3CCCNCC3)CC[C@]3(C)[C@H](CC[C@@H]4[C@@]5(C)CCC(=O)C(C)(C)[C@@H]5CC[C@]43C)[C@@H]12	78% (inactive)
CCCCC[C@H]1CC=C2C(=O)C(Cl)=C[C@@H]2CC=CCCCC(=O)O[C@@H](CCCCC)CC=C2C(=O)C(Cl)=C[C@@H]2CC=CCCCC(=O)O[C@@H](CCCCC)CC=C2C(=O)C(Cl)=C[C@@H]2CC=CCCCC(=O)O1	35.2% [8 µM] (inactive)
Cn1c(=O)c2c(ncn2CCC(=O)Nc2ccc(F)cc2)n(C)c1=O	98.4% (inactive)
COc1ccc(-c2cc(-c3c(C)oc4cc5occc5c(OC)c4c3=O)nc(N)c2C#N)cc1OC	48.9% (inactive)
COc1cc(NC(C)CN(CC(C)C)C(C)C)c2ncccc2c1 (configuration not stated)	100% (inactive)
COc1ccc(/C=C/C(=O)NCC(C)O)cc1 (configuration not stated)	95.8% (inactive)
Cc1cc(N(CCCNc2ccnc3cc(Cl)ccc23)Cc2ccco2)nc(Cl)n1	60.7% (inactive)
Cc1c(C)c2c(c(C)c1NC(=O)CCCCCCC(=O)O)CCC(C)(CCCC(C)CCCC(C)CCCC(C)C)O2 (configuration not stated)	68.9% (inactive)
CN(C)c1ccc(N=C2C=CC(=O)C=C2)cc1	76.5% (inactive)
Fc1ccc(NCc2nnc(-c3ccc(Cl)cc3)o2)cc1	77.8% (inactive)
COc1ccc(OCC(CO)N2CCN(c3ccccc3)CC2)cc1 (configuration not stated)	97.3% (inactive)
CCCCC(=O)OC1CCCCC1C (configuration not stated)	85.6% (inactive)
COc1ccc2c(c1)c(-c1nc(-c3cn(C)c4ncccc34)cs1)cn2CCN	84.8% (inactive)
COc1ccc(CCN2C(=O)C(C)(C)SC2=S)cc1OC	100% (inactive)
Cc1nnc2nc(N)[nH]n2c1=O	99% (inactive)
COc1cccc(-c2nn(-c3ccccc3)cc2-c2ccnc(NCCNS(=O)(=O)c3cccc(F)c3)c2)c1	27% (inactive)
Cc1cc(Cl)c2c(N(C)C)cccc2n1	105% (inactive)
COc1ccccc1-n1cnc(N)c1C(=O)c1cc(OC)c(OC)c(OC)c1	36.8% (inactive)
Cc1cc(N2CCCCC2)nc(N(CCNc2ccnc3cc(Cl)ccc23)Cc2ccco2)n1	14.4% (inactive)
N#CC1=C(N)Oc2c(c(N)nn2-c2ccccc2)C1c1ccc(Cl)cc1Cl (configuration not stated)	91.6% (inactive)

SMILES	growth
COc1ccc(NC(=O)c2ccc3c(c2)nc(-c2cc4ccccc4[nH]c2=O)n3-c2cc(C(C)(C)C)[nH]n2)cc1	85.6% (inactive)
N#CC1=C(N)Oc2c(sc3c(F)cccc23)C1c1ccc(Cl)cc1 (configuration not stated)	25.7% (inactive)
Cc1ccc(Cc2cnc(NC(=O)/C=C/c3cccc(C)c3)s2)cc1	9.32% (active)
Oc1cccc2oc(=S)[nH]c12	109% (inactive)
COc1cc(/C=C/c2cc(/C=C/c3ccc(O)c(OC)c3)n(-c3ccccc3)c(=O)n2)ccc1O	56.1% (inactive)
NC(=O)NCC1CCCCC1	104% (inactive)
N#Cc1cnc2cc(OC[C@@H](O)CO)c(NC(=O)CC3CSSC3)cc2c1Nc1ccc(OCc2cccc(F)c2)c(Cl)c1	-70.2% (active)
CC(=O)OCCCCCCn1c2ccccc2c2c3c(c4c5ccccc5n(C)c4c21)C(=O)N(O)C3=O	58.4% (inactive)
Cc1nn2c(-c3nc4cc(Cl)c(Cl)cc4[nH]3)c(-c3ccc(F)cc3)nc2s1	10.6% (inactive)
COc1ccc(-n2c(/C=C/c3ccc(O)c(OC)c3)cc(/C=C/c3ccc(O)c(OC)c3)nc2=O)cc1	32.4% (inactive)
Cc1ccc2oc(=O)cc(-c3sc(N4CCCCC4)nc3-c3ccccc3)c2c1	101% (inactive)
Nc1c2c(nc3ccc(Cl)cc13)CC(c1ccc(O)cc1)CC2=O (configuration not stated)	47.2% (inactive)
O=C1c2ccccc2C(=Cc2ccccc2)c2ccccc21	6.21% (active)
C/C(=N\NC(=O)C(C)SC(C)C(=O)N/N=C(\C)c1cccnc1)c1cccnc1 (configuration not stated)	110% (inactive)
O=C1CCC/C=C\C[C@H]2C=C(Cl)C(=O)/C2=C/C[C@H](CCCCC(F)(F)F)OC(=O)CCC/C=C\C[C@H]2C=C(Cl)C(=O)/C2=C/C[C@H](CCCCC(F)(F)F)O1	-67.7% [7.5 µM] (active)
O=C1/C(=C\c2ccco2)SC(=S)N1CCc1ccc(O)cc1	96.7% (inactive)
O=C(O)/C(=C/c1ccc(O)cc1)c1ccccc1	93.7% (inactive)
CCCCC/C(=C\c1ccccc1)C1OC(C)C(C)O1 (configuration not stated)	86.3% (inactive)
Cc1cc(C=O)c(C)c2c1[nH]c1ccccc12	94.1% (inactive)

tested on: PC-3 prostate; test: as above; conditions: 10 µM unless noted

SMILES	growth
Cn1c(=O)c2c(ncn2CCC(=O)Nc2ccc(F)cc2)n(C)c1=O	80.9% (inactive)
COc1ccc(-c2cc(-c3c(C)oc4cc5occc5c(OC)c4c3=O)nc(N)c2C#N)cc1OC	62.6% (inactive)
Cc1cc(N(CCCNc2ccnc3cc(Cl)ccc23)Cc2ccco2)nc(Cl)n1	49% (inactive)
Fc1ccc(NCc2nnc(-c3ccc(Cl)cc3)o2)cc1	54.3% (inactive)
COc1ccc2c(c1)c(-c1nc(-c3cn(C)c4ncccc34)cs1)cn2CCN	70.2% (inactive)
Cc1nnc2nc(N)[nH]n2c1=O	98% (inactive)
N#CC1=C(N)Oc2c(sc3c(F)cccc23)C1c1ccc(Cl)cc1 (configuration not stated)	8.41% (active)
Cc1ccc2oc(=O)cc(-c3sc(N4CCCCC4)nc3-c3ccccc3)c2c1	88.1% (inactive)
